Structures are written as SMILES.

One assay addresses Hexose transporter 1 (Plasmodium falciparum) (UniProt O97467). Nature of the assay: ST_JUDE_LEISH: Cytotoxicity at 2uM final concentration against transgenic Leishmania Mexicana promastigotes LmPfHT that are glucose transport deficient and complemented with the Plasmodium falciparum hexose transporter. Activity is measured by DNA content using SYBR green in vitro. The assay is classed as functional.
For the molecule `Cc1c(S(=O)(=O)Nc2cccc(CCN3CCCCC3CCN3CCCC3)c2)sc2ccc(Cl)cc12` (stereo not given), the inhibition (as a rule, the relative decrease from the control value, in per cent) was determined as 2.14%.
For the molecule `Cc1ccc(C(=O)Nc2ccc(OC3CCN(CCC(C)C)C3)c(Cl)c2)cc1` (stereo not given), the inhibition is 4.8%.
For `Cc1cccc2nc(-c3ccc(-c4ccc(NC(=O)C(=O)c5cccn5C)cc4)cc3)[nH]c12`, the inhibition came to 1.84%.
In the case of `CCCCNC(=O)c1cc(CNC2CCCCC2)ccc1-c1cccc(CNCc2ccc(-c3ccccc3)cc2)c1`, the inhibition amounted to 5.46%.
As to `COc1cc(/C=C/C(=O)NC2CCC(N3CCC(c4ccccc4C)CC3)CC2)cc(OC)c1` (stereo not given), the inhibition was -0.16%.
Same read-out and setting: the figure for `CCCCNc1cc(C)nc(NCc2ccccc2)n1` is 16.4%; for `Cc1cc(CNC(=O)c2ccc(-c3ccc(-c4nc5cc(C(F)(F)F)ccc5[nH]4)s3)cc2)on1` it is 3.31%.
For `CC(C)(C)c1ccc(Cn2c(=N)n(CC(=O)c3ccc(-c4ccccc4)cc3)c3ccccc32)cc1`, the inhibition is -0.1%.
Consider `Cc1ccc(C)c2sc(N(CCCn3ccnc3)C(=O)c3ccco3)nc12`, for which the inhibition stood at 5.62%.
On the same count and under the same terms, under `CCCc1cc(C(=O)N[C@@H](Cc2ccccc2)[C@H](O)CNC(C)(C)c2cccc(OC)c2)c(F)c(N2CCCC2=O)c1` stands 7.94%.
On to `O=C(Nc1cccc(C2=NCCCN2)c1)Nc1cccc(C2=NCCCN2)c1`, for which the inhibition turned out to be 1.94%.
Consider `CC(C)(C)OC(=O)NCc1ccc(Nc2nnc(-c3cccc(C(=O)NCCC(c4ccccc4)c4ccccc4)c3)o2)cc1`, for which the inhibition is 10.6%.
With `CN(C)CCNCc1ccc(-c2ccc3c(Nc4ccc(Oc5ccccc5)cc4)ccnc3c2)o1`, the inhibition was -1.01%.
For `Cc1occc1C(=O)Nc1nc(-c2ccccn2)nc2ccsc12`, the inhibition amounted to 73.2%.
As for `CN(C)CC1CCCN1Cc1ccccc1-c1cnn(C)c(=O)c1Oc1ccc(F)cc1` (stereo not given), the inhibition was determined as 4.08%.
For `O=C(/C=C/c1ccc(Cl)cc1)NCCCCCN1CCCN(C(=O)Nc2ccc(F)c(Cl)c2)CC1`, the inhibition amounted to 3.92%.
Take `Nc1ncnc2cc(-c3cccc(NC(=O)Nc4ccccc4)c3)sc12`: the inhibition amounted to 2.18%.
In the case of `O=C(NC1CCN(Cc2cccc(C(F)(F)F)c2)CC1)c1ccc(-c2cccc(C(F)(F)F)c2)s1`, the inhibition was 3.03%.
With `Nc1c2c(nc3ccc(NC(=O)CCCc4ccccc4)cc13)CCCC2`, the inhibition was found to be 1.78%.
On to `O=C(CN1CCN(S(=O)(=O)C=Cc2ccccc2)CC1)Nc1cc(C(F)(F)F)ccc1Cl`, for which the inhibition stood at 7.6%.
Consider `O=C(Nc1ccc(Cl)cc1)Nc1ccc2c(c1)N1CCN=C1S2`, for which the inhibition is -1.2%.
For the molecule `O=C(CCc1ccccc1)NC(c1ccc(Cl)cc1)c1ccc2cccnc2c1O` (stereo not given), the inhibition came out at 1.91%.
For `CCN(CC)CCN(Cc1ccc(-c2ccc(C(F)(F)F)cc2)cc1)C(=O)Cn1c(CCc2cccc(F)c2F)nc(=O)c2ccc(F)cc21`, the inhibition came to 1.35%.
With `O=C(C=Cc1ccc(Cl)c(Cl)c1)NCCCCCN1CCC(CCCNC(=O)c2ccc3c(c2)OCO3)CC1`, the inhibition is 4.24%.
Regarding `COc1cc(OC)c2c(C)cc(NCCCN3CCOCC3)nc2c1`, the inhibition came to 0.95%.
Take `O=C(/C=C/C=C/c1ccccc1)NCCCCCN1CCC(c2c[nH]c3ccccc23)CC1`: the inhibition was found to be 4.23%.
As to `CCN(CCCN1CCCCC1)c1cc(C)nc(Nc2cccc(C(F)(F)F)c2C)n1`, the inhibition was 1.74%.
Turning to `NC(=O)c1ccccc1OCC(=O)Nc1ccc(-c2cccc(-c3nc4cc(C(F)(F)F)ccc4[nH]3)c2)cc1`, the inhibition was -0.46%.
As to `O=C(Nc1ccc(Cl)cc1F)NC1CCN(CCCCCNC(=O)C2CC2c2ccc(Cl)c(Cl)c2)CC1` (stereo not given), the inhibition was 0.8%.
Still for that read-out and setting: under `CC(C)C[C@@H](NC(=O)NC1CCC(CCN2C3CCC2CC(OC(=O)C(CO)c2ccccc2)C3)CC1)C(O)(c1ccccc1)c1ccccc1` (stereo not given in full) stands 2.19%.
For the molecule `CCCN(Cc1nnc(-c2cccs2)o1)C(=O)C1COc2ccccc2O1` (stereo not given), the inhibition worked out at 3.17%.
As for `COc1cccc(C(=O)NC(c2ccccc2OC)c2cc(Cl)c3cccnc3c2O)c1` (stereo not given), the inhibition was -2.45%.
Regarding `COc1ccc(NC(=O)/C=C/c2ccccc2Cl)cc1OCCN1CCC(N2CCN(C)CC2)CC1`, the inhibition amounted to 6.39%.
For the molecule `Cc1ccc(-c2nnc(Nc3ccc(C(=O)N4CCCCC4)cc3)c3ccccc23)cc1S(=O)(=O)NCC1CCCO1` (stereo not given), the inhibition came out at 21.1%.
Turning to `CC(O)C1CCCCN1C(=O)c1ccc(-c2ccc(-c3nc4cc(F)ccc4[nH]3)cc2)cc1` (stereo not given), the inhibition came to 3.23%.
Regarding `CCCNCc1ccc(-c2ccc(CN(Cc3ccc4c(c3)OCO4)C(=O)Cc3cccnc3)cc2)nc1`, the inhibition came out at 15.2%.
Turning to `COc1ccc(CCCON2C(=N)N=C(N)NC2(C)C)cc1`, the inhibition stood at 23%.
As for `Cc1ccc(C)c(NC(=O)Nc2ccc(C)c(-c3ccc(C(=O)Nc4ccncc4)cc3)c2)c1`, the inhibition is 3.66%.
Still for that read-out and setting: under `COc1cc(C2=NN(S(=O)(=O)c3c(C)cc(C)cc3C)CCCC2)ccc1Cl` stands 3.46%.
In the case of `CCCCc1ccc(-c2ccc(-c3c(C)[nH]c(C)c(Br)c3=O)cn2)cc1`, the inhibition came to 3.53%.

The next assay deals with Glucose transporter (Leishmania mexicana) (UniProt O61059). Nature of the assay: ST_JUDE_LEISH: Cytotoxicity at 2uM final concentration against transgenic Leishmania Mexicana promastigotes LmGT2 that are glucose transport deficient and complemented with the L. Mexicana glucose transporter 2. Activity is measured by DNA content using SYBR green in vitro. The assay is classed as functional.
Regarding `Cc1c(S(=O)(=O)Nc2cccc(CCN3CCCCC3CCN3CCCC3)c2)sc2ccc(Cl)cc12` (stereo not given), the inhibition was -0.62%.
Take `Cc1ccc(C(=O)Nc2ccc(OC3CCN(CCC(C)C)C3)c(Cl)c2)cc1` (stereo not given): the inhibition was 3.43%.
On to `Cc1cccc2nc(-c3ccc(-c4ccc(NC(=O)C(=O)c5cccn5C)cc4)cc3)[nH]c12`, for which the inhibition stood at 0.5%.
Regarding `CCCCNC(=O)c1cc(CNC2CCCCC2)ccc1-c1cccc(CNCc2ccc(-c3ccccc3)cc2)c1`, the inhibition was determined as 2.67%.
`COc1cc(/C=C/C(=O)NC2CCC(N3CCC(c4ccccc4C)CC3)CC2)cc(OC)c1` (stereo not given): the inhibition came to 0.77%.
Consider `CCCCNc1cc(C)nc(NCc2ccccc2)n1`, for which the inhibition came to 5.11%.
`Cc1cc(CNC(=O)c2ccc(-c3ccc(-c4nc5cc(C(F)(F)F)ccc5[nH]4)s3)cc2)on1`: the inhibition came out at 1.12%.
`CC(C)(C)c1ccc(Cn2c(=N)n(CC(=O)c3ccc(-c4ccccc4)cc3)c3ccccc32)cc1`: the inhibition was -0.07%.
Regarding `Cc1ccc(C)c2sc(N(CCCn3ccnc3)C(=O)c3ccco3)nc12`, the inhibition turned out to be 5.23%.
Still for that read-out and setting: the figure for `CCCc1cc(C(=O)N[C@@H](Cc2ccccc2)[C@H](O)CNC(C)(C)c2cccc(OC)c2)c(F)c(N2CCCC2=O)c1` is 9.99%; for `O=C(Nc1cccc(C2=NCCCN2)c1)Nc1cccc(C2=NCCCN2)c1` it is 0.46%; for `CC(C)(C)OC(=O)NCc1ccc(Nc2nnc(-c3cccc(C(=O)NCCC(c4ccccc4)c4ccccc4)c3)o2)cc1` it is 7.8%.
Same read-out and setting: under `CN(C)CCNCc1ccc(-c2ccc3c(Nc4ccc(Oc5ccccc5)cc4)ccnc3c2)o1` stands -0.02%.
`Cc1occc1C(=O)Nc1nc(-c2ccccn2)nc2ccsc12`: the inhibition was 70%.
On to `CN(C)CC1CCCN1Cc1ccccc1-c1cnn(C)c(=O)c1Oc1ccc(F)cc1` (stereo not given), for which the inhibition was found to be 4.45%.
In the case of `O=C(/C=C/c1ccc(Cl)cc1)NCCCCCN1CCCN(C(=O)Nc2ccc(F)c(Cl)c2)CC1`, the inhibition turned out to be 4.64%.
Consider `Nc1ncnc2cc(-c3cccc(NC(=O)Nc4ccccc4)c3)sc12`, for which the inhibition is -1.3%.
Same read-out and setting: under `O=C(NC1CCN(Cc2cccc(C(F)(F)F)c2)CC1)c1ccc(-c2cccc(C(F)(F)F)c2)s1` stands 6.14%.
Same read-out and setting: the figure for `Nc1c2c(nc3ccc(NC(=O)CCCc4ccccc4)cc13)CCCC2` is 0.12%; for `O=C(CN1CCN(S(=O)(=O)C=Cc2ccccc2)CC1)Nc1cc(C(F)(F)F)ccc1Cl` it is 8.72%; for `O=C(Nc1ccc(Cl)cc1)Nc1ccc2c(c1)N1CCN=C1S2` it is 5.02%.
As for `O=C(CCc1ccccc1)NC(c1ccc(Cl)cc1)c1ccc2cccnc2c1O` (stereo not given), the inhibition came out at 3.42%.
Same read-out and setting: the figure for `CCN(CC)CCN(Cc1ccc(-c2ccc(C(F)(F)F)cc2)cc1)C(=O)Cn1c(CCc2cccc(F)c2F)nc(=O)c2ccc(F)cc21` is 2.49%.
On to `O=C(C=Cc1ccc(Cl)c(Cl)c1)NCCCCCN1CCC(CCCNC(=O)c2ccc3c(c2)OCO3)CC1`, for which the inhibition was -3.71%.
Take `COc1cc(OC)c2c(C)cc(NCCCN3CCOCC3)nc2c1`: the inhibition was -0.42%.
Regarding `O=C(/C=C/C=C/c1ccccc1)NCCCCCN1CCC(c2c[nH]c3ccccc23)CC1`, the inhibition was found to be 1.69%.
Turning to `CCN(CCCN1CCCCC1)c1cc(C)nc(Nc2cccc(C(F)(F)F)c2C)n1`, the inhibition came to 0.96%.
Take `NC(=O)c1ccccc1OCC(=O)Nc1ccc(-c2cccc(-c3nc4cc(C(F)(F)F)ccc4[nH]3)c2)cc1`: the inhibition was 3.74%.
Still for that read-out and setting: under `O=C(Nc1ccc(Cl)cc1F)NC1CCN(CCCCCNC(=O)C2CC2c2ccc(Cl)c(Cl)c2)CC1` (stereo not given) stands 3.62%; under `CC(C)C[C@@H](NC(=O)NC1CCC(CCN2C3CCC2CC(OC(=O)C(CO)c2ccccc2)C3)CC1)C(O)(c1ccccc1)c1ccccc1` (stereo not given in full), 0.94%.
On the same count and under the same terms, the figure for `CCCN(Cc1nnc(-c2cccs2)o1)C(=O)C1COc2ccccc2O1` (stereo not given) is 1.58%.
As for `COc1cccc(C(=O)NC(c2ccccc2OC)c2cc(Cl)c3cccnc3c2O)c1` (stereo not given), the inhibition stood at 0.13%.
In the case of `COc1ccc(NC(=O)/C=C/c2ccccc2Cl)cc1OCCN1CCC(N2CCN(C)CC2)CC1`, the inhibition was 0.87%.
Regarding `Cc1ccc(-c2nnc(Nc3ccc(C(=O)N4CCCCC4)cc3)c3ccccc23)cc1S(=O)(=O)NCC1CCCO1` (stereo not given), the inhibition was determined as 3.22%.
Turning to `CC(O)C1CCCCN1C(=O)c1ccc(-c2ccc(-c3nc4cc(F)ccc4[nH]3)cc2)cc1` (stereo not given), the inhibition is 3.6%.
On the same count and under the same terms, under `CCCNCc1ccc(-c2ccc(CN(Cc3ccc4c(c3)OCO4)C(=O)Cc3cccnc3)cc2)nc1` stands 10.2%; under `COc1ccc(CCCON2C(=N)N=C(N)NC2(C)C)cc1`, 18%; under `Cc1ccc(C)c(NC(=O)Nc2ccc(C)c(-c3ccc(C(=O)Nc4ccncc4)cc3)c2)c1`, 2.82%.
For `COc1cc(C2=NN(S(=O)(=O)c3c(C)cc(C)cc3C)CCCC2)ccc1Cl`, the inhibition was 3.33%.
Regarding `CCCCc1ccc(-c2ccc(-c3c(C)[nH]c(C)c(Br)c3=O)cn2)cc1`, the inhibition was 1.52%.
